Measurements published in ChEMBL document CHEMBL3988442, “University of Dundee, Small-Polar-MMV Screening Library” (2021).
The campaign covered roughly 48,000 compounds. About 13,000 (27%) showed an effect of 50% or more. The list shows a part of the results.

system: Wolbachia pipientis; experiment: Anti-Wolbachia Cell-Based Screen; type: functional; parameters: scale not given: in the data most compounds retested in dose-response had high values; conditions: 5 µM

Point of comparison: `O=C(C1CN(Cc2ccsc2)Cc2ccnn2C1)N1CCCC1.O=C(O)C(F)(F)F.O=C(O)C(F)(F)F` (stereo not given), “Percent Effect” value 5.087%. Against it:
- COCC(=O)NC[C@H]1OC[C@@H](NC2CCC(F)(F)CC2)[C@@H]1O — lower, -6.952%
- O=S(=O)(C1CC1)N1CCC2(COCc3cnc(N4CCOCC4)nc32)C1 (stereo not given) — lower, -0.8991%
- CS(=O)(=O)N1CCC2(COCc3cnc(-c4ccccc4)nc32)C1 (stereo not given) — lower, 3.211%
- c1ccc(-c2ncc3c(n2)C2(CCN(c4ncccn4)C2)COC3)cc1 (stereo not given) — lower, -0.2326%
- O=S(=O)(C1CC1)N1CCC2(COCc3cnc(-c4cccnc4)nc32)C1 (stereo not given) — higher, 112.6%
- CN(C)S(=O)(=O)N1CCC2(COCc3cnc(-c4cccnc4)nc32)C1 (stereo not given) — higher, 117.1%
- CN(C)S(=O)(=O)N1CCC2(COCc3cnc(-c4ccccc4)nc32)C1 (stereo not given) — higher, 7.187%
- Cc1nn(C)c(NC(=O)C2SCCc3ccccc32)c1C (stereo not given) — lower, -51.32%
- COCCOc1ccc(NC(=O)C2CC(=O)N(C3CC3)C2)cn1 (stereo not given) — higher, 124.3%
- COCCOc1ccc(NC(=O)C2CC(=O)N(C(C)C)C2)cn1 (stereo not given) — higher, 102.1%
- COCCOc1ccc(NC(=O)C2CC(=O)N(CC3CC3)C2)cn1 (stereo not given) — higher, 88.01%
- COCCOc1ccc(NC(=O)N2CCCC2c2ccncc2)cn1 (stereo not given) — lower, -3.019%
- COCCOc1ccc(NC(=O)N(CCO)C2CC2)cn1 — lower, -3.493%
- COCCOc1ccc(NC(=O)N2CCCC2c2cc(C)no2)cn1 (stereo not given) — lower, -1.531%
- COCCOc1ccc(NC(=O)N2CCCC2c2cccs2)cn1 (stereo not given) — lower, -5.356%
- COCCOc1ccc(NC(=O)C2CCCN(C(N)=O)C2)cn1 (stereo not given) — lower, -6.192%
- COCCOc1ccc(NC(=O)N(C(C)C)C2CC2)cn1 — lower, -14.55%
- CCS(=O)(=O)N1CCN(CC(F)(F)F)CC1 — higher, 6.417%
- CS(=O)(=O)CCC(=O)NC1CC(c2ccccc2Cl)C1 (stereo not given) — lower, -3.689%
- Cc1cc(N2CCC(NC(=O)CCc3cnn(C)c3)CC2)nc(C)n1 — lower, -6.539%
- Cc1ccc(CC(=O)NC2CCN(c3cccc(Cl)c3)C2)cn1 (stereo not given) — lower, -6.758%
- O=C(CCc1ccsc1)NCC1CCN(c2ccccc2)C1 (stereo not given) — lower, -7.68%
- CNC(=O)CCc1cc(C2CCN(c3cnccn3)CC2)nc(C)n1 — higher, 127.7%
- CCn1ncnc1C(C)NC(=O)C1CCN(C2CCCCC2)CC1 (stereo not given) — lower, -9.983%
- CNC(=O)CCc1cc(C)nc(C2CCN(C3CCCCC3)CC2)c1 — higher, 132.7%
- CNC(=O)CCc1cc(C)nc(C2CCN(c3ccccc3)CC2)c1 — higher, 115.5%
- Cc1nc(C2CCN(CC(=O)NC3CC3)CC2)cc(N2CCOCC2)n1 — lower, -4.261%
- CCNC(=O)CCN1CCC(c2cc(N3CCOCC3)nc(C)n2)CC1 — lower, 2.574%
- CNC(=O)CCc1cc(C)nc(C2CCCN2)c1 (stereo not given) — lower, -6.068%
- Cc1cc(C)c(CNC(=O)N2CCN(c3cnccn3)CC2)c(=O)[nH]1 — lower, -4.919%
- CNC(=O)CCc1cc(C)nc(C2CCN(c3cnccn3)CC2)c1 — higher, 163%
- CCN(Cc1ccoc1)C(=O)NC1CCN(CC2CC2)C1 (stereo not given) — lower, -6.123%
- N#Cc1c(Cl)nsc1NCCCN1C(=O)COc2ccccc21 — lower, -8.12%
- CCN(C(=O)C1CCC1)C(c1cccnc1)c1ccc2c(c1)CCO2 (stereo not given) — lower, -9.854%
- COc1coc(CN2CCCC3(CCC(=O)N(CC4CC4)C3)C2)cc1=O (stereo not given) — lower, -7.938%
- CN(CCc1cnn(C)c1)C(=O)CN1C(=O)OC[C@@H]1c1ccccc1 — lower, -15.8%
- CN(CCc1cnn(C)c1)C(=O)Cn1c(=O)[nH]c2ccccc21 — higher, 117.9%
- CCOCCn1c(=O)[nH]c2cc(C(=O)N(C)Cc3cnn(C)c3)ccc21 — higher, 6.487%
- Cc1cc(C)c2nc(C)cc(C(=O)NCc3csc(N(C)C)n3)c2c1 — lower, -46.67%
- O=C(Nc1cnn(CC(=O)N2CCCCO2)c1)c1ccccn1 — lower, -7.331%
- O=C(O)c1ccc(F)c(S(=O)(=O)Nc2c(F)cccc2-n2cccn2)c1 — lower, -5.743%
- CN(C)CCn1c([C@H]2CCCO2)cc2cccnc21 — higher, 104.2%
- Cc1ccc(C#N)c(N2CCC(c3nccn3CCN(C)C)CC2)n1 — lower, -3.51%
- CN(C)CCn1ccnc1C1CCCN(c2nccc3ccccc23)C1 (stereo not given) — lower, -1.132%
- CN(C)CCn1c(=O)oc2ccc(NC(=O)C3CCCO3)cc21 (stereo not given) — lower, 1.023%
- CN(C)CCn1c([C@@H]2CCCO2)cc2cccnc21.Cl — higher, 90.46%
- Cc1nn(C)c2nc(N(Cc3ccccn3)CC3CCCO3)sc12 (stereo not given) — lower, -1.375%
- O=C(NCc1cccc(N2CC=CC2)c1)NCC(F)(F)F — lower, 2.139%
- COc1ccnc(N(C)Cc2c(C)noc2C)n1 — lower, 0.6416%
- O=C(NCCC(=O)N1CCCCCCC1)c1ccoc1 — higher, 130.7%
- CC(C)CN1CCC(C(=O)NCCNC(=O)c2ccoc2)CC1 — higher, 9.069%
- Cc1occc1C(=O)NCC(=O)N1CCCC(c2ccccc2)CC1 (stereo not given) — lower, 4.823%
- O=C(NCC(=O)N1CCCC(c2ccccc2)CC1)c1ccoc1 (stereo not given) — higher, 114.1%
- CCn1cnc(NC(=O)N2CCCC(c3ccccc3)CC2)n1 (stereo not given) — lower, 1.274%
- CC1CCCN(C(=O)NCC(F)F)C1 (stereo not given) — lower, -0.801%
- O=C(CCNC(=O)c1ccoc1)Nc1cc(F)cc(F)c1 — lower, -8.538%
- CC1CCCN(C(=O)CNC(=O)c2ccoc2)C1 (stereo not given) — higher, 104.6%
- O=C(CCNC(=O)c1ccoc1)Nc1c(F)cccc1F — lower, -2.292%
- c1cnnc(N2CCCC(NCc3ccc(-n4ccnc4)cc3)C2)c1 (stereo not given) — lower, 2.731%
- CN(Cc1cccs1)C(=O)CNC1CCc2ncnn2C1 (stereo not given) — lower, -0.9071%
- Cc1cc(=O)c2ccccc2n1CC1CCCN(C)C1 (stereo not given) — lower, -3.698%
- Cc1cc(S(=O)(=O)N2CCc3ccc(F)cc32)cc(C(=O)O)c1C — lower, -1.898%
- OC(CNCCn1cccn1)c1ccc2c(c1)OCCO2 (stereo not given) — lower, 4.861%
- CC(NC(=O)CNCCn1cccn1)c1ccc2c(c1)CCCC2 (stereo not given) — lower, 2.456%
- CC(NC(=O)CNCCn1cccn1)c1ccc2c(c1)OCCO2 (stereo not given) — lower, -2.168%
- CC(NC(=O)CCn1cccn1)c1ccc2c(c1)OCCO2 (stereo not given) — higher, 98%
- Cc1ccc(C(O)CNCCn2cccn2)cc1C (stereo not given) — lower, -13.13%
- CC(NC(=O)Cn1cccn1)c1ccc2c(c1)OCCO2 (stereo not given) — higher, 96.81%
- CC(NC(=O)NCCCO)c1ccc2c(c1)OCCO2 (stereo not given) — higher, 6.207%
- Cc1ccc(C(C)NC(=O)CNCCn2cccn2)cc1C (stereo not given) — higher, 67.97%
- CC(NC(=O)NCCCn1cncn1)c1ccc2c(c1)OCCO2 (stereo not given) — higher, 5.809%
- Cc1cnn(CCNCC(=O)NC(C)c2ccc3c(c2)OCCO3)c1 (stereo not given) — higher, 97.89%
- CC(NC(=O)Cn1cccn1)c1ccc2c(c1)OCCCO2 (stereo not given) — lower, -3.831%
- CC(NC(=O)NCCCn1ccnc1)c1ccc2c(c1)OCCCO2 (stereo not given) — lower, -3.282%
